Assay results reported in PubChem BioAssay (NCATS).
Results filed as inconclusive are left out. Calls of active or inactive are those of the source. Unless noted, calls come from the whole dose curve.

Legend:
[1] = qHTS for Inhibitors of the Functional Ribonucleoprotein Complex (vRNP) of Lassa (LASV) Arenavirus: LASV Primary Screen - GLuc reporter signal (AID 1347082; calls by dose curve; tested in HEK293 reporter line; note: nearly all actives have a fitted effect of over 60% in size)
[2] = qHTS for Inhibitors of the Functional Ribonucleoprotein Complex (vRNP) of Lassa (LASV) Arenavirus: Viability assay - alamar blue signal for LASV Primary Screen (AID 1347083; calls by dose curve; tested in HEK293 reporter line; note: nearly all actives have a fitted effect of over 80% in size)
[3] = qHTS for Inhibitors of the Functional Ribonucleoprotein Complex (vRNP) of Lymphocytic Choriomeningitis Arenaviruses (LCMV): Viability assay - alamar blue signal for LCMV Primary Screen (AID 1347085; calls by dose curve; tested in HEK293 reporter line; note: nearly all actives have a fitted effect of over 80% in size)
[4] = target: Nucleoprotein (Lymphocytic choriomeningitis virus (strain Armstrong)) (UniProt P09992); assay: qHTS for Inhibitors of the Functional Ribonucleoprotein Complex (vRNP) of Lymphocytic Choriomeningitis Arenaviruses (LCMV): LCMV Primary Screen - GLuc reporter signal (AID 1347086); note: nearly all actives have a fitted effect of over 70% in size

Measured: Potency
Note: series mostly up to about 57 µM.

Chain of Nucleoprotein (Lymphocytic choriomeningitis virus (strain Armstrong)) (P09992 whole entry, looked up): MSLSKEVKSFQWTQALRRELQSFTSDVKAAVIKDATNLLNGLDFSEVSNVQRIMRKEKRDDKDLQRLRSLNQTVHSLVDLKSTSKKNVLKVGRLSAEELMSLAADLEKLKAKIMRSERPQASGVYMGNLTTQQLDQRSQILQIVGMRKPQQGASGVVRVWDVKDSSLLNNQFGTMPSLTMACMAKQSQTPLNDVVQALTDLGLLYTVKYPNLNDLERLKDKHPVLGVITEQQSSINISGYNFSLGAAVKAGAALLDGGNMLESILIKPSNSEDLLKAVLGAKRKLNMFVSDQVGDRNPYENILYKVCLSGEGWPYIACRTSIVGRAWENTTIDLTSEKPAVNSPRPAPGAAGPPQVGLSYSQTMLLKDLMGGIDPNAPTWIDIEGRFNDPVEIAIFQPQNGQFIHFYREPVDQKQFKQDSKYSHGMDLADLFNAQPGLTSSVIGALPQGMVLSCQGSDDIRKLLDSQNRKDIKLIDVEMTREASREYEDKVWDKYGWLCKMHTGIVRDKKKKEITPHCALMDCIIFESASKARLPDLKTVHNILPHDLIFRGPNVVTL

O=C(O)CCCC[P+](c1ccccc1)(c1ccccc1)c1ccccc1
inactive: [1] | [2] | [3] | [4]

Cc1cc(=O)oc2cc(O[C@@H]3SC[C@@H](O)[C@H](O)[C@H]3O)ccc12
inactive: [1] | [2] | [3] | [4]

COC(=O)c1ccc(O)cc1
inactive: [1] | [2] | [3] | [4]

O=C(O)CCc1nc2ccccc2[nH]1
inactive: [1] | [2] | [3] | [4]

CCCCCCCCCCCCCCCCCCN(C)C
inactive: [1] | [2] | [3] | [4]

O=c1[nH]c(=O)n([C@H]2C[C@H](O)[C@@H](CO)O2)cc1I
inactive: [1] | [2] | [3] | [4]

CCOc1ncc(F)c(=O)[nH]1
inactive: [1] | [2] | [3] | [4]

NCCCNCCSP(=O)(O)O
inactive: [1] | [2] | [3] | [4]

Cc1nc(-c2ccc(Cl)cc2)oc1COC(C)(C)C(=O)O
inactive: [1] | [2] | [3] | [4]

COc1ccc(/C(C)=C/C(=O)O)c(OC)c1
inactive: [1] | [2] | [3] | [4]

CC1(C)O[C@H]2CC(=O)OC[C@]23[C@H]2CC[C@@]4(C)[C@H](c5ccoc5)OC(=O)[C@H]5O[C@]54[C@]2(C)C(=O)C[C@@H]13
inactive: [1] | [2] | [3] | [4]

CC(C)(C(=O)c1cccnc1)c1cccnc1
inactive: [1] | [2] | [3] | [4]

COc1ccc(CCN(C)CCCN2CCc3cc(OC)c(OC)cc3CC2=O)cc1OC
inactive: [1] | [2] | [3] | [4]

COC(=O)c1ccc(NC(C)=O)cc1OC
inactive: [1] | [2] | [3] | [4]
